# In PubChem BioAssay:
# Active and inactive are the calls of the source.
# Legend:
# [1] = system: Plasmodium falciparum Sir2 (PF13_0152, Sir2A); experiment: pfSir2 binders on small-molecule microarrays, primary screen, biochemical, small-molecule microarray, 635 nm fluorescence (AID 1098); conditions: small-molecule microarray binding, fluorescence 635 nm; higher = more signal;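 note: score merges spot fluorescence intensity with its signal-to-noise ratio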
# [2] = small-molecule microarray binders of probe aDKK1, primary screen, biochemical, biotinylated probe, 635/667 nm fluorescence (AID 1099); conditions: higher = more signal;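 note: score merges 667nm spot fluorescence with signal to noise across triplicate slides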
# [3] = small-molecule microarray binders of probe aCHRDL2, primary screen, biochemical, biotinylated probe, 635/667 nm fluorescence (AID 1100); conditions: higher = more signal
# [4] = splicing luciferase reporter signal modulators, primary screen, spliceosome inhibition project, cell-based, HEK293, splice +/- reporter (AID 1101); conditions: luminescence, 24 h, higher = more signal, called active from +8 up or from −8 down;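 note: HEK293 cells carrying a splicing-competent luciferase reporter gene; test concentration not given here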
# [5] = biological target: Fibroblast growth factor 10 (Homo sapiens) (UniProt O15520); experiment: FGF10 binders on small-molecule microarrays, primary screen, biochemical, small-molecule microarray, 635 nm fluorescence (AID 1102); conditions: FGF10 binding, fluorescence 635 nm, higher = more signal
# [6] = system: glycogen synthase kinase-3 (GSK3A per assay name; protocol says GSK3B); experiment: GSK3 binders on small-molecule microarrays, primary screen, biochemical, small-molecule microarray, 635 nm fluorescence, GSK3A (AID 1103); conditions: small-molecule microarray binding, fluorescence 635 nm; higher = more signal; note: the record names both GSK3A and GSK3B
# [7] = biological target: Epidermal growth factor receptor (Homo sapiens) (UniProt P00533); experiment: EGFR binders on small-molecule microarrays, primary screen, biochemical, small-molecule microarray, 635 nm fluorescence (AID 1104); conditions: EGFR binding, higher = more signal;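 note: score merges 667 nm emission intensity with spot signal to noise over triplicate slides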
# [8] = biological target: Follistatin-related protein 3 (Homo sapiens) (UniProt O95633); experiment: FSTL3 binders on small-molecule microarrays, primary screen, biochemical, small-molecule microarray, 635 nm fluorescence (AID 1105); conditions: FSTL3 binding, higher = more signal;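 note: score merges emission near 667 nm and signal to noise per printed spot across three slides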
# [9] = biological target: Dickkopf-related protein 1 (Homo sapiens) (UniProt O94907); experiment: DKK1 binders on small-molecule microarrays, primary screen, biochemical, small-molecule microarray, 635 nm fluorescence scan (AID 1106); conditions: DKK1 binding, higher = more signal;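 note: score merges emission near 667 nm with signal to noise over three replicate slides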
# [10] = system: Inhibin beta A chain (activin A); experiment: INHBA (activin A) binders on microarrays, primary screen, biochemical, small-molecule microarray, 635 nm fluorescence scan (AID 1107); conditions: small-molecule microarray binding, higher = more signal;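 note: mouse activin A protein probed at 4.33 µg/mL on printed slides; score merges bound-protein fluorescence near 667 nm with spot signal-to-noise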
# [11] = system: Human papillomavirus type 1a protein E7 (residues 44-93); experiment: HPV1a E7 fragment binders on microarrays, primary screen, biochemical, small-molecule microarray, residues 44-93, 635 nm fluorescence (AID 1108); conditions: small-molecule microarray binding, fluorescence 635 nm; higher = more signal;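 note: E7 fragment applied at 1 µg/mL in TBST for 1 h at 4 C; score combines spot fluorescence with its signal to noise ratio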
# [12] = modulators of HCV replicon luciferase signal, primary screen, HCV replication inhibitor project, Huh7 cells, luciferase reporter (AID 1109); conditions: 48 h, higher = more signal;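 note: huh7 hepatoma cells harbouring a luciferase neomycin HCV replicon reporter; luciferase luminescence as measure of HCV replicon replication; test concentration not given here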
# [13] = biological target: Left-right determination factor 2 (Homo sapiens) (UniProt O00292); experiment: LEFTY2 binders on small-molecule microarrays, primary screen, biochemical, small-molecule microarray, 635 nm fluorescence scan (AID 1110); conditions: LEFTY2 binding, higher = more signal
# [14] = biological target: Calmodulin-1 (Homo sapiens) (UniProt P0DP23); experiment: CALM1 binders on microarrays, EGTA buffer, profiling panel, biochemical, small-molecule microarray, Cy5-labelled CALM1 (AID 1111); conditions: Cy5-CALM1 binding fluorescence, higher = more signal;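 note: labelled calmodulin applied in Tris saline Tween buffer holding calcium plus EGTA and DTT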
# [15] = biological target: Calmodulin-1 (Homo sapiens) (UniProt P0DP23); experiment: calcium-bound CALM1 binders on microarrays, profiling panel, artefact control for SMM control-protein annotation, biochemical, small-molecule microarray, Cy5-labelled CALM1, plus calcium (AID 1112); conditions: Cy5-CALM1 binding fluorescence, higher = more signal;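 note: score merges spot fluorescence with signal to noise from triplicate slides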
# [16] = small-molecule microarray binders of probe aWnt5a, primary screen, biochemical, biotinylated probe, 635/667 nm fluorescence (AID 1113); conditions: higher = more signal;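 note: score merges 667 nm fluorescence intensity with signal-to-noise per printed feature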
# [17] = small-molecule microarray binders of probe aShh, primary screen, biochemical, biotinylated probe, 635/667 nm fluorescence (AID 1114); conditions: higher = more signal;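 note: probe is biotin-labelled aShh protein from a stem cell growth factor screen; measures binding of labelled protein to compounds printed on the slide; score merges feature fluorescence at 667 nm with signal-to-noise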
# [18] = small-molecule microarray binders of probe aNog, primary screen, biochemical, biotinylated probe, 635/667 nm fluorescence (AID 1115); conditions: higher = more signal;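 note: probe is biotinylated aNog protein used at 0.15 µg/mL for 1 h at 4 C; z-score combines 667 nm fluorescence of each spot with its signal to noise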
# [19] = biological target: Torsin-1A-interacting protein 1 (Homo sapiens) (UniProt Q5JTV8); experiment: LAP1 binders from COS7 cell lysate, primary screen, small-molecule microarray, 635/667 nm fluorescence (AID 1116); conditions: COS7-hLAP1 lysate binding, 635 nm fluorescence, higher = more signal
# [20] = biological target: Alpha-bungarotoxin (Bungarus multicinctus) (UniProt P60615); experiment: alpha-bungarotoxin binders on microarray, profiling panel, artefact control for SMM control protein annotation, biochemical, small-molecule microarray, Alexa647 label, 635/667 nm fluorescence (AID 1117); conditions: alpha-BTX-A647 binding fluorescence, higher = more signal
# Sequence of Alpha-bungarotoxin (Bungarus multicinctus) (P60615 whole entry, looked up): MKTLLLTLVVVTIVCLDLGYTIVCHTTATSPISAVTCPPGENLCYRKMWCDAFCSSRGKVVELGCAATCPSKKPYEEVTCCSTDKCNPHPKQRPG
# Sequence of Fibroblast growth factor 10 (Homo sapiens) (O15520 whole entry, looked up): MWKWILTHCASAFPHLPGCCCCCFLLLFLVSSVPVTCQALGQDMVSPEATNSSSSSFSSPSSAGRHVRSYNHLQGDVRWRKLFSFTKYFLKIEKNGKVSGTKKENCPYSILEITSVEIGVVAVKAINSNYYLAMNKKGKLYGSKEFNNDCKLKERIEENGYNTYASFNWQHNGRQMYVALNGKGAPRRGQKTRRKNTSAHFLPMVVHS
# Sequence of Left-right determination factor 2 (Homo sapiens) (O00292 whole entry, looked up): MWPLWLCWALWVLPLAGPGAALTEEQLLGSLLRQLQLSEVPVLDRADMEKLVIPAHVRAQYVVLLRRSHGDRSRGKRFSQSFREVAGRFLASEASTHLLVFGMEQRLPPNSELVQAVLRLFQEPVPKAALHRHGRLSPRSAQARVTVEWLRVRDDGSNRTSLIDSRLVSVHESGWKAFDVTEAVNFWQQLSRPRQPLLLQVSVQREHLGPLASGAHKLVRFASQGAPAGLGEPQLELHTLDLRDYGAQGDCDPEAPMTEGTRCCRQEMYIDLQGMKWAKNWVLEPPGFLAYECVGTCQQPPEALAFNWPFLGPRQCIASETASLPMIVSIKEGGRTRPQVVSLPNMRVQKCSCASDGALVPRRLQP
# Sequence of Follistatin-related protein 3 (Homo sapiens) (O95633 whole entry, looked up): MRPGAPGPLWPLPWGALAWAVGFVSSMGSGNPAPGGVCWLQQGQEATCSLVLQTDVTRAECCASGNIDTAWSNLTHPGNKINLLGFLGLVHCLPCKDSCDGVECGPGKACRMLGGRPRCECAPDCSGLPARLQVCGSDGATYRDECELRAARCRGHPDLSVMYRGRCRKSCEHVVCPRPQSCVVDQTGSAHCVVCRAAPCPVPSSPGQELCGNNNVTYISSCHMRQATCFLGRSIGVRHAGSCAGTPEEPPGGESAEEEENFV
# Sequence of Epidermal growth factor receptor (Homo sapiens) (P00533 whole entry, looked up): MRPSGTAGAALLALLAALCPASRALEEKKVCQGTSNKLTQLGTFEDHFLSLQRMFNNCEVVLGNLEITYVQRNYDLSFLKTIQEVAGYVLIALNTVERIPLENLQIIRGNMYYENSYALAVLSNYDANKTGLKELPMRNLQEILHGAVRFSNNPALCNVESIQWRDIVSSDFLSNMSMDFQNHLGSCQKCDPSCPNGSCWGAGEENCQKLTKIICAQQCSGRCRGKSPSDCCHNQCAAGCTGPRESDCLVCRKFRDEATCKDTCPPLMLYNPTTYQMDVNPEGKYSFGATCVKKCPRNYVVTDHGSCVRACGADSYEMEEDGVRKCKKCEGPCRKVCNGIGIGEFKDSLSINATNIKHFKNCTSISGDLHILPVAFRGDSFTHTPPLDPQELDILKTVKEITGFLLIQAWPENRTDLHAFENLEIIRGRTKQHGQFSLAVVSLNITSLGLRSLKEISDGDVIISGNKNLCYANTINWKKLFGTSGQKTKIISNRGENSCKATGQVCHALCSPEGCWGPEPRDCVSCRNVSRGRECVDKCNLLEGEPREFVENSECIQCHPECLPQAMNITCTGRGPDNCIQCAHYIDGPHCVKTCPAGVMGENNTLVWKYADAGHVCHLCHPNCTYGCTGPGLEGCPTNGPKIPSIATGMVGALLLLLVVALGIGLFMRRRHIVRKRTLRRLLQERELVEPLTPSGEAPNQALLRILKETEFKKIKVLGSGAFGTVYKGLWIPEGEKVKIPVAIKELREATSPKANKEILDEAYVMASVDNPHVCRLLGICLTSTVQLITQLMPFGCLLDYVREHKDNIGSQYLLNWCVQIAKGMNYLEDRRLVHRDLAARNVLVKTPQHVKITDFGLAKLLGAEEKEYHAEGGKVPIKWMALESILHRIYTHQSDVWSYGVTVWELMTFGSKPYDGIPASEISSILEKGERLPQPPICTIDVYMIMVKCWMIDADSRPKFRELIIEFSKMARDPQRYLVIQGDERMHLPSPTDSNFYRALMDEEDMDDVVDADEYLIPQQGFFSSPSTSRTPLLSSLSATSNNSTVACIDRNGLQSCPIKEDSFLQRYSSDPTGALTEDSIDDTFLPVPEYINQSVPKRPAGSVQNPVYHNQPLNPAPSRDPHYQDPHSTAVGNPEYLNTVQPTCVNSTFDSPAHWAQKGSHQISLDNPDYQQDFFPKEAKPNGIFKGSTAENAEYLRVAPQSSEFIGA
# Sequence of Dickkopf-related protein 1 (Homo sapiens) (O94907 whole entry, looked up): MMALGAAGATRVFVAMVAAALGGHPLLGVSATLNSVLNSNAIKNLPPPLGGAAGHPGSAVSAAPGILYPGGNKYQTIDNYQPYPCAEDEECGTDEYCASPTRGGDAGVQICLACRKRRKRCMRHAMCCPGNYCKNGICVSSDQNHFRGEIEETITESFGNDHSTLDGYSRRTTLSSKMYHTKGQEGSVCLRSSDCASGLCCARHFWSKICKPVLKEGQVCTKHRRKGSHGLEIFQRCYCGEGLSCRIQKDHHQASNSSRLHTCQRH
# Sequence of Torsin-1A-interacting protein 1 (Homo sapiens) (Q5JTV8 whole entry, looked up): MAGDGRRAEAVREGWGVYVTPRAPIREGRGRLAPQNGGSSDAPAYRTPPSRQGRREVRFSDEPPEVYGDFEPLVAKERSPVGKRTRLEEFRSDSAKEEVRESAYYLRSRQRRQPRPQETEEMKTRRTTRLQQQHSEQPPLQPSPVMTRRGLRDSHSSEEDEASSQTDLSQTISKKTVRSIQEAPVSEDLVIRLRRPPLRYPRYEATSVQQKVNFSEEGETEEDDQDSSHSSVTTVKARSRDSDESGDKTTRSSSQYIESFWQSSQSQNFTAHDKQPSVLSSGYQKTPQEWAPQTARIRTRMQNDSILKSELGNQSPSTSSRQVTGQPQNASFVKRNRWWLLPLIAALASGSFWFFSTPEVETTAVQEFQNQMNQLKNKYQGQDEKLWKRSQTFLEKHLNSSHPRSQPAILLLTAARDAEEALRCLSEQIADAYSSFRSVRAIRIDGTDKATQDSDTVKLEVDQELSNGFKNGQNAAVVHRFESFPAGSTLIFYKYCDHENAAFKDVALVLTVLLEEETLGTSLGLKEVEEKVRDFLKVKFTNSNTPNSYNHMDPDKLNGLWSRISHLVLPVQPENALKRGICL
Compound,composite z-score [1],composite z-score [2],composite z-score [3],z-score [4],composite z-score [5],composite z-score [6],composite z-score [7],composite z-score [8],composite z-score [9],composite z-score [10],composite z-score [11],z-score [12],composite z-score [13],composite z-score [14],composite z-score [15],composite z-score [16],composite z-score [17],composite z-score [18],composite z-score [19],composite z-score [20]
COC(=O)[C@H](C)NC(=O)CCC1CC(OC(=O)NCc2ccc3c(c2)OCO3)CC2(CCCC(COC(=O)NCCc3ccc(Cl)cc3)O2)O1 (stereo not given in full),0.207,-0.146,-0.589,-0.51 (inactive),0.382,0.591,0.351,0.762,1.87,0.219,0.536,-0.562,1.13,-0.209,-0.97,-0.0367,0.0893,-0.111,0.288,0.202
CON(C)C(=O)c1nnc2c(n1)[nH]c1ccccc12,0.214,0.256,-0.0786,-0.562 (inactive),0.692,0.217,0.319,0.651,0.377,0.221,-0.186,2.27,0.414,-0.15,-0.229,-0.148,-0.23,-0.33,2.14,0.573
CO[C@@H]1C=CCC(=O)N[C@@H](C)C(=O)OC[C@@H](NS(=O)(=O)c2ccc(C)cc2)[C@H](C)C=CCC(=O)OC[C@H]1C,-0.401,-0.298,-0.748,-0.275 (inactive),0.238,-0.0731,0.329,0.828,0.359,0.976,-0.844,0.46,0.957,-0.062,-0.417,-0.18,0.0442,-0.0116,-0.159,-0.135
C[C@@H]1CC[C@H]2C(=O)OC(CN3C(=O)c4ccccc4C3=O)CN2[C@H]1c1ccc(Br)cc1 (stereo not given in full),0.532,-0.117,-0.0788,0.5 (inactive),0.398,-0.0067,0.13,-0.234,0.383,0.74,0.901,0.302,0.113,1.53,0.772,-0.091,0.111,0.243,0.419,0.666
CO[C@H]1COC(=O)CCC[C@H](C)[C@@H](OC)COC(=O)CC=C[C@@H]1C,0.981,-0.26,-0.811,-1.05 (inactive),0.267,0.278,0.711,0.319,0.846,0.691,-0.431,-1.63,0.966,-0.946,-1.1,-0.191,-0.0248,-0.267,0.387,0.0355
CC(C)(C)N1C(=O)[C@H]2[C@H]3[C@H](O)[C@H](O)CC(=NNC(=O)OCc4ccccc4)[C@H]3CC[C@H]2C1=O,-0.195,0.0773,-0.525,-0.422 (inactive),0.72,0.792,0.208,0.889,0.608,-1.06,0.978,-1.9,0.613,-0.0736,-0.313,-0.107,0.0141,0.0516,0.522,0.613
CCOC(=O)NN=C1C[C@@H](O)[C@@H](O)[C@@H]2[C@@H]3C(=O)N(c4ccc(F)cc4F)C(=O)[C@@H]3CC[C@H]12,-0.304,-0.349,-0.626,-1.43 (inactive),0.158,0.544,0.742,0.438,0.871,0.0584,0.108,1.28,0.42,-0.244,-0.212,-0.126,-0.289,0.0775,0.59,0.21
COc1ccc(O[C@H]2C=C[C@@H](c3ccccc3)O[C@@H]2COC(=O)CCC(C)=NOC[C@@H](O)COCc2ccco2)cc1,-1.47,-0.866,0.0183,-0.909 (inactive),-2.67,-1.95,-2.8,-2.9,-1.99,-0.0879,-0.82,-0.681,-4.63,-2.11,-2.04,-0.449,-0.267,-0.715,-2.94,-1.65
CC(=O)OC[C@H]1O[C@H](CC=NO[C@H](C)c2cn([C@@H]3COC[C@H]3O)nn2)C=C[C@@H]1OC(C)=O,0.197,-0.185,-0.434,-1.06 (inactive),0.172,0.0915,0.476,0.255,1.1,0.257,-0.535,-0.774,0.0524,-0.616,-0.934,-0.0685,-0.206,-0.17,0.637,0.799
O=C1C2=CC[C@H]3C(=O)N(C[C@@H]4CCCO4)C(=O)[C@H]3[C@H]2[C@H](O)[C@@H]2O[C@H]12,1.22,-0.28,-0.594,-1.47 (inactive),0.364,0.443,0.259,-0.191,-0.0034,-0.277,0.0207,-4.56,0.153,-0.248,-1.13,-0.219,0.0121,-0.158,0.518,0.395
C[C@@H]1CC[C@H]2C(=O)OC(Cc3ccccc3)CN2[C@H]1c1ccc(Br)cc1 (stereo not given in full),0.413,-0.193,-0.312,0.264 (inactive),0.524,0.255,0.0012,0.141,-0.0094,0.445,0.911,0.161,0.34,-0.241,-0.536,-0.228,-0.0146,0.105,0.781,0.599
